# Assay outcomes (PubChem)
# D3 ag – agonists of human D3 dopamine receptor; max activation, %; P35462; AID 652048; D3R DiscoveRx beta-arrestin cells, luminescence, 90 min; 0.58% of 410,000 active; in the data active = max activation above about 30%; also: 0% is about no effect
# Target sequence (P35462 whole entry, looked up): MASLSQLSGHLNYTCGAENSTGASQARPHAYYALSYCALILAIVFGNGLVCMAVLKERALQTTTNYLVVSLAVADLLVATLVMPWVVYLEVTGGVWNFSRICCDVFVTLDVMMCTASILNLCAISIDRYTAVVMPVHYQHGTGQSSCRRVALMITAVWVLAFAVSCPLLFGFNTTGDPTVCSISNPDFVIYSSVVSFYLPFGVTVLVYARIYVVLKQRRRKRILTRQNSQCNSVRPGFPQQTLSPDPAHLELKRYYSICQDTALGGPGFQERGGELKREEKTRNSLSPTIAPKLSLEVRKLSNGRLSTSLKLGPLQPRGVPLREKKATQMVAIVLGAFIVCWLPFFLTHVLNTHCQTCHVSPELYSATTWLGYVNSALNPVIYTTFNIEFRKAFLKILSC
#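 Agonist mode: compounds and dopamine controls were applied to plated cells for 90 min at 37 degrees C after an overnight attachment at 1500 cells/well. Luminescent read-out followed 30 - 60 minutes at room temperature with DiscoveRx detection reagent.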
# S2 tox – cell viability loss in ATXN counter-screen. S2 cells (HEK-293 line with an ATXN2-luciferase reporter) viability, CellTiter-Fluor protease fluorescence, 24 h. Potency, µM (top dose mostly 56.7 µM), most hits filed as cytotoxic. 0.49% of 400,000 active; also: potency is read from the fitted curve at half-maximal effect; nearly all actives have a fitted effect of over 40% in size
# ATXN2 expr inh – inhibitors of ATXN2 expression. HEK-293 ATXN2-luciferase reporter, luminescence, 24 h. Potency, µM (series often up to 57 µM), without a hit: at the top dose activity change, negative = inhibition, actives largely listed as inhibitors. 0.72% of 360,000 active; also: potency is read from the fitted curve at half-maximal effect; % is scaled to controls: 0 for no effect and ±100 for the full control effect; nearly all actives have a fitted effect of over 55% in size
#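 qHTS (up to 57 uM final) was run with 24 h compound exposure of reporter cells at 37 °C. Each well was multiplexed: SteadyGlo luminescence measured ATXN2-luciferase expression after a fluorogenic Gly-Phe-AFC viability readout (25 uM final).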
# DRD3 antagonist – antagonists of human D3 dopamine receptor; P35462; D3R cells, DiscoveRx beta-arrestin luminescence, antagonist mode; stronger effect = lower value; max response, negative = inhibition, %; 2.5% of 360,000 active; in the data active = max response below about -50%; inconclusive = no clear call, values can overlap the other calls; also: % is scaled to controls: 0 for no effect and ±100 for the full control effect
#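 Cells expressing the human receptor were seeded at 1500 cells/well, incubated overnight at 37 degrees C in 5% CO2, then exposed to library compounds with dopamine controls for 90 minutes at 37 degrees C before luminescent detection.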
# a7 integrin act – activators of alpha7 integrin expression for muscular dystrophy; alpha7betagal myoblasts, beta-gal FDG fluorescence, 48 h; 0.064% of 350,000 active; Potency, µM (series often up to 38.3 µM), for the others: top-dose activation, usual class: activators;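 also: potency is read from the fitted curve at half-maximal effect; 100% = response of the positive control SU9516; nearly all actives have a fitted effect of over 60% in size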
#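 alpha7betagal+/- myoblasts (passage 13, 250/well) treated 48 h at 37C with compounds at 1:260 dilution of DMSO stock. Lysed, then beta-galactosidase activity read as FDG fluorescence (ex 480/em 540) after 30 min, with pre-read for autofluorescence.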
# IL1B secr inh – inhibitors of inflammasome signaling (IL-1 beta secretion) | THP-1 LPS/ATP IL-1B secretion, AlphaLISA, 16 h; stronger effect = lower value | activity change, % at 57.5 µM | AID 743279 | 4.7% of 360,000 active; in the data active = activity change below about -50%; inconclusive = mostly about -30% to -49%; also: % is scaled to controls: 0 for no effect and ±100 for the full control effect
#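 Secreted IL-1B measured by AlphaLISA bead assay after 16 h compound exposure of THP-1 cells; compounds (final up to 57.5 uM) added 1 h before LPS (250 ng/mL) and ATP (1.25 mM) stimulation; lower signal means less secretion.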
# * = called active by the depositor; i = inactive; ? = inconclusive; . = no result given; [ ] = dose if it differs, or a comment. In the library only some 7% were active in any assay of this set; here they are far more common. Unless noted, calls follow the shape of the dose curve; as a rule, active = well fitted curve in the direction sought with a large enough effect; inconclusive = small, poorly fitted or top-dose-only effect, or another doubt; inactive = no such curve, though single readings can be large; an effect the other way counts as inactive or inconclusive.
SMILES,D3 ag,S2 tox,ATXN2 expr inh,DRD3 antagonist,a7 integrin act,IL1B secr inh
CN1C(=O)N(CC(=O)N2CCN(S(=O)(=O)c3ccc4c(c3)CCC4)CC2)C(=O)C12CCCCC2,-4,i,2%,21,-4%,16
CC(C)C(=O)Nc1ccc2c(c1)nc(CCN1CCN(c3ccccn3)CC1)n2C,62*,i,-23%,22,-1%,9
COc1ccc(C)cc1S(=O)(=O)N1CCCC(C(=O)NCc2ccccn2)C1 (stereo not drawn),1,i,-2%,-8,24%,i
CC1(C)CC(=Cc2cc(O)ccc2[N+](=O)[O-])C(=O)c2ccccc21,2,?,.,-11,12%,47
Cc1cc(N2CCC(C)CC2)nc(NCc2ccccc2)n1,-8,i,?,2,-63%,-90*
CCOC(=O)Cc1c(C)nc2c(-c3ccc(Cl)cc3)c(C(F)(F)F)nn2c1C,-8,i,-19%,.,.,.
Clc1ccc(CNCCCSc2ncccn2)cc1,-20,i,-12%,-78*,-7%,-16
CCN(CC)CCNc1ccc(CO)c2oc3cc(Cl)ccc3c(=O)c12,-5,?,.,-56*,-55%,-29
CCOc1ccc(C2NC(=O)C(C#N)=C(S)N2c2ccc(C)cc2)cc1OC (stereo not drawn),-2,i,5%,-9,-7%,-59*
CCOC(=O)C(C)(C)N(Cc1ccc(C)cc1)S(=O)(=O)c1ccc(Cl)c([N+](=O)[O-])c1,-7,?,?,?,-29%,-104*
CCCC[n+]1c(-c2ccc(Cl)cc2Cl)csc1Nc1ccccc1,2,i,23%,2,0%,-14
CCOc1ccc(S(=O)(=O)NCCC(=O)NC2CCN(Cc3ccccc3)CC2)cc1,-28,i,0%,-23,-11%,-1
CC1CC(C)CN(CCCNC(=O)c2ccc(CNS(=O)(=O)c3ccc(F)cc3)cc2)C1 (stereo not drawn),-16,i,-12%,-30,-4%,-9
COc1ccccc1CN1C(=O)c2ccccc2C1C(=O)NC1CCC(C)CC1 (stereo not drawn),3,i,-3%,4,22%,-16
O=C1C(=O)c2ccccc2C(O)=C1CCCCl,1,.,25µM*,-25,?,-67*
O=C(NCC(c1ccco1)N1CCCCC1)c1ccc(COc2ccc(Cl)cc2)cc1 (stereo not drawn),-1,?,?,?,-66%,-75*
CCCCC[C@H](C)N1C[C@H](COCc2ccccc2)Oc2cc(N3CCC[C@H]3CO)ccc2S1(=O)=O,2,.,?,10,.,-55*
CCn1c(C)cs/c1=N\S(=O)(=O)c1ccccc1,-14,i,7%,-22,1%,-12
CCc1ccc(-c2cc(C)no2)cc1S(=O)(=O)N1CCN(c2ccccn2)CC1,-9,i,-22%,-8,0%,0
CCOc1ccc(-n2c(=O)cc(N3CCN(c4ccc(F)cc4)CC3)[nH]c2=O)cc1,-2,i,-3%,-114*,7%,17
CC(C)(C)CN1CCNC(=O)C1CC(=O)NCc1cccc(-n2cccn2)c1 (stereo not drawn),0,i,5%,1,-15%,-2
Cc1ccc(-n2cc(CN3CCC(CO)(Cc4cccc(C(F)(F)F)c4)CC3)cn2)cc1,-10,i,-34%[11.3 µM],-61*,-70%,-112*
CCCCn1c(CNC(=O)c2cccs2)nc2ccccc21,-11,i,-17%,4,-2%,5
CC(C)Nc1nc(Nc2ccccc2Cl)c2sccc2n1,-10,?,-6%,8,.,-63*
COc1ccccc1N1CCN(C(=O)CCc2c[nH]c3ccccc23)CC1,-2,i,-28%,-6,-13%,-16
SMILES,D3 ag,S2 tox,ATXN2 expr inh,DRD3 antagonist,a7 integrin act,IL1B secr inh
COc1cc(C(=S)N2CCOCC2)cc(OC)c1OC,7,i,24%,-2,11%,14
COc1ccccc1C(NC(=O)C1CCN(CCOc2ccc(Cl)cc2Cl)CC1)c1ccccn1 (stereo not drawn),-13,20µM*,32µM*,?,.,0
O=C(CCn1c(=S)[nH]c2ccccc2c1=O)NCCCN1CCOCC1,2,i,4%,-21,7%,6
O=C(CN(C1CCCCC1)S(=O)(=O)c1ccc(Br)cc1)NCc1ccncc1,0,i,.,8,6%,-6
O=C(N/N=C\c1ccccn1)c1ccccc1O,-9,i,-54%,?,-65%,-123*
Cc1cccc(-c2[nH]c(C(C)(C)C)nc2-c2ccc3nccnc3c2)n1,.,.,27µM*,.,.,.
Cc1ccc2c(c1)c1c(n2CC(O)CNC(C)(C)C)CCCC1 (stereo not drawn),8,?,-21%,15,-8%,?
C/C(=N\NC(=O)c1ccc(CN(C)S(=O)(=O)c2ccc(C)cc2)cc1)c1ccc(OC(F)F)cc1,9,?,?,8,-6%,31
COc1ccc(-n2c(Cc3cccn3C)nnc2SCC(=O)Nc2ccccc2C)cc1,0,i,0%,-7,1%,-20
Cc1ccc(S(=O)(=O)N2CCC(C(=O)Nc3ccc4c(c3)COC4=O)CC2)cc1,-1,i,5%,-65*,13%,-5
CCN(CC)C(=O)C1=C(C)N(Cc2ccc(C(C)(C)C)cc2)C(=O)C(CC(=O)NCC2CCCCC2)C1 (stereo not drawn),0,28µM*,?,-5,-29%,-82*
O=c1[nH]c(C(F)(F)F)nc2ccccc12,-7,i,-6%,-60*,-18%,39
NC(=Nc1nc(-c2ccccn2)cc2ccccc12)c1ccccn1,5,?,0.32µM*,47,10%,54
CN(C)CCCOc1ccc(Cl)cc1Br,-29,i,-19%,?,-27%,-11
O=C(C1CCN(c2ncnc3c2nc2n3CCCCC2)CC1)N1CCN(c2ccccc2)CC1,12,.,.,.,.,.
NC1=C(c2ccccc2)C(=O)NC1=O,-2,i,2%,6,0%,-3
CCCn1c(-c2ccc[nH]c2=O)nc2cc(C)c(C)cc21,6,i,2%,6,-4%,4
O=C(NCc1cccs1)c1ccc2c(c1)sc1nc(-c3ccccc3)cn12,-4,.,.,.,.,.
O=S(Cc1ccc(Br)cc1)Cc1nnc(SCc2ccc(Cl)cc2)n1-c1ccccc1 (stereo not drawn),2,?,-28%,-7,?,-68*
CCc1cccc(CC)c1NC(=O)CN1CC(C)SC1=NC1CCCCC1 (stereo not drawn),0,?,-30%,2,-15%,0
